Screens from PubChem.
An excerpt weighted towards active compounds, which were near 4.4% of everything screened.
D1 potentiator: human D1 dopamine receptor positive modulation; potentiation, % at 10 µM; HEK293 TREx D1 cells, calcium flux, dopamine EC20 potentiation; P21728; AID 504651; 360,000 compounds, 0.036% hits; in the data active = potentiation above about 30%; also: 0% is about no effect
Target sequence (P21728 whole entry, looked up): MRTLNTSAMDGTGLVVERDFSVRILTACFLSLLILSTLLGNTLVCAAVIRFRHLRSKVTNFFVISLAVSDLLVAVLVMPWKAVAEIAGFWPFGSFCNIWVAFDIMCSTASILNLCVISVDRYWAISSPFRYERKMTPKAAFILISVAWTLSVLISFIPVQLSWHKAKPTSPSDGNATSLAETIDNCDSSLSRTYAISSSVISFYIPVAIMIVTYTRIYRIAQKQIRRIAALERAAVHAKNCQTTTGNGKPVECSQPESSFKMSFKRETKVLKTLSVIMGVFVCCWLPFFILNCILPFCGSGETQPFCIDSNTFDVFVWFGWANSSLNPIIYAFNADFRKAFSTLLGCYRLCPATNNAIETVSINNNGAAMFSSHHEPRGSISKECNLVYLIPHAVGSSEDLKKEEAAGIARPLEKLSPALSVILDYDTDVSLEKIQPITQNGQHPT
TRHR agonist: agonists of human TRH receptor | P34981 | TRHR cells, calcium flux fluo-8, FDSS agonist mode | activation, % at 2 µM | 360,000 compounds, 0.18% hits; also: 0% is about no effect
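Read-out: compound-evoked intracellular calcium rise in TRHR cells, fluo-8 dye, kinetic FDSS fluorescence at 1 s/cycle following a 10-cycle baseline. Cells cultured overnight before dye loading (30 min–1.5 h, RT).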
USP1-UAF1 inh: USP1/UAF1 (human) deubiquitinase inhibition | O94782 | recombinant USP1/UAF1, Ub-Rhodamine cleavage fluorescence | Potency, µM (highest dose often 57.1 µM), without a hit: at the highest dose activity change, negative = inhibition, usual class: inhibitors | 390,000 compounds, 0.23% hits; active = well fitted inhibition curve with a large enough effect; inconclusive = small, poorly fitted or top-dose-only effect; inactive = no such curve, though single readings can be large or run the other way; also: potency is read from the fitted curve at half-maximal effect; % is scaled to controls: 0 for no effect and ±100 for the full control effect; nearly all actives have a fitted effect of over 60% in size
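Step one: compound is pinned into 1nM USP1/UAF1 in HEPES pH 7.8 buffer with TCEP. Step two: 15 min room-temperature incubation. Step three: Ub-Rho (150nM final) starts cleavage, tracked by fluorescence over six one-minute reads.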
TRHR PAM: allosterically enhances the human TRH receptor; AID 493056; P34981; enhancement, % at 2 µM; 360,000 compounds, 0.66% hits; TRHR cells, fluo-8 calcium fluorescence, EC20 TRH enhancement; in the data active = enhancement above about 30%; also: 0% is about no effect
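TRHR-expressing cells loaded with fluo-8 calcium dye were read kinetically (ex 480/em 530) during compound addition, then stimulated with an EC20 of TRH (10 nM final). Enhancement of the Gq-mediated intracellular calcium response was scored.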
D1 agonist: human D1 receptor agonism; P21728; HEK293 T-REx D1 cells, calcium flux, agonist mode; activation, % at 2 µM; 360,000 compounds, 1% hits; also: 0% is about no effect
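Agonism was scored from calcium flux recorded over 180 s (1 read/s) after pintool compound addition, following a 10-cycle baseline. Cells were inducible force-coupled HEK293 TREx D1, plated overnight at 30 C and loaded with no-wash calcium dye.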
D1 antag: blocks dopamine activation of the human D1 receptor; P21728; HEK293 TREx D1 cells, calcium flux, dopamine EC80; hits give low values; activity change, negative = inhibition, % at 10 µM; 360,000 compounds, 3.2% hits; in the data active = activity change below about -30%; also: % is scaled to controls: 0 for no effect and ±100 for the full control effect
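After overnight tetracycline induction at 30 C, force-coupled D1 HEK293 cells took up a no-wash calcium dye at room temperature. Compounds were added and monitored 180 s, and the response to EC80 dopamine was then recorded.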
The depositor's hits bear a star; u = inconclusive; x = not tested or not shown. Rule as the data show it, unless noted: active = activation above about 30%; inactive = the rest.

SMILES	D1 potentiator	TRHR agonist	USP1-UAF1 inh	TRHR PAM	D1 agonist	D1 antag
COc1ccccc1N(C)S(=O)(=O)c1ccc(Cl)c(C(=O)OCc2c(C)noc2C)c1	-13	2	-23%	-6	31*	-29
O=C(O)c1ccc(S(=O)(=O)N(Cc2ccc(F)cc2)C2CCCCC2)cc1	-5	0	6%	38*	5	-20
Cc1ccccc1N1CCN(C2CCCN(C(=O)c3cc(CC(C)C)nn3C)C2)CC1 (configuration not stated)	-6	-1	-20%	-14	3	-32*
O=S(=O)(c1ccc2ccccc2c1)N1CCN(Cc2ccccn2)CC1	-1	0	-8%	11	51*	5
N/C(=N\OC(=O)c1cc(Cl)ccc1Cl)c1cccnc1	-13	0	-22%	3	1	-57*
Nc1cc(S(=O)(=O)Nc2ccccc2Cl)ccc1N1CCOCC1	1	1	-13%	3	6	-26
CN(C)/C=N/NC(=O)c1ccccc1	2	0	-11%	5	3	7
O=C(NCCc1ccc(F)cc1)C(=O)NCC(c1cccs1)S(=O)(=O)c1cccs1 (configuration not stated)	-3	0	0%	4	42*	x
Cc1cccc(Cc2ccc(Cl)nn2)c1	-1	0	-17%	-1	3	-38*
CC(C)c1cc(-c2nc(-c3ccccc3)no2)n[nH]1	-4	1	u	7	1	2
Cc1ccc(-c2nnc(SCC#N)n2N)cc1	10	0	-18%	0	0	-33*
O=C(CN1C(=O)NC(Cc2c[nH]c3ccccc23)C1=O)Nc1cccc(S(=O)(=O)N2CCCCCC2)c1 (configuration not stated)	0	-1	-2%	0	3	-19
CCCN1CCN(c2nc3c([nH]2)c(=N)ncn3CC(O)CO)CC1 (configuration not stated)	2	0	2%	-4	0	-27
Cc1ccc(N=CC2=C(O)CC(c3ccco3)CC2=O)cc1 (configuration not stated)	3	0	-11%	3	3	-38*
CCc1ccc2nc(N3CCC(C(=O)O)CC3)sc2c1	-7	0	-23%	4	0	2
Cc1cc(C)n(S(=O)(=O)c2cc(C)c(C)cc2C)n1	-12	-2	-17%	6	1	-31*
Cn1nnnc1SCCCNCc1cccc(OCc2ccccc2Cl)c1	1	1	4%	3	108*	-19
c1ccc2c(c1)ncn2CCCOc1ccc2c(c1)CCC2	-4	-1	-16%	5	1	-13
CC1CCN(CC(O)COc2ccc(F)cc2)CC1 (configuration not stated)	x	1	-25%	-6	2	-49*
O=C(NCCN1CCOCC1)c1ccc(-c2ccccc2)cc1	5	0	1%	-5	4	-36*
COc1ccc(N2CCN(C(=O)CCCNC(=O)Cn3cnc4sc(C)c(C)c4c3=O)CC2)cc1	6	-1	-1%	-4	1	-42*
Cc1cccc(N2CCN(C(=O)c3cc4c(=O)n(C)c5ccccc5c4s3)CC2)c1C	0	1	-7%	1	3	3
COc1ccc(S(=O)(=O)c2c(Nc3ccc(F)cc3)sc(C(=O)c3ccc4c(c3)OCO4)c2N)cc1	-2	2	-5%	12	43*	23
COC(=O)c1ccc(CNCC(O)COc2ccc(-c3ccccc3)cc2)cc1 (configuration not stated)	7	2	-7%	5	11	13
CCOc1ccc(C(=O)NCCN2CCOCC2)cc1	0	0	-4%	0	1	8
Cc1nn(CC(=O)NCc2ccccc2F)c(C)c1[N+](=O)[O-]	-2	1	-7%	6	2	-12
COCCN(C(=O)COC(=O)c1cccnc1Cl)c1c(N)n(Cc2ccccc2)c(=O)[nH]c1=O	-5	-1	-8%	-3	1	14
